According to PubChem BioAssay AID2732 (Emory University Molecular Libraries Screening Center, 2010):
Among all 220,000 compounds or so, about 8,200 (3.7%) were called active. Shown is part of a subset that was picked to be rich in actives. Unmarked numbers belong to inactive results.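 Rule for the calls: active = compounds that reduced the stress-induced luciferase reporter signal by more than about 70% of percent inhibition (limit read from the data); inactive = the rest.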

assay: inhibitors of CHOP promoter induction, primary screen, cell-based, unfolded protein response, luciferase reporter (AID 2732); details: CHO-K1 CHOP-promoter luciferase, tunicamycin-induced, 15-18 h; at 10 µM; stronger effect = higher value;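 note: 0% = tunicamycin plus vehicle and 100% = wells without tunicamycin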

Compound | inhibition
CC(C)C(c1nnnn1CCc1ccccc1)N1CCN(C(=O)c2ccco2)CC1 (centres undefined) | -7.76%
COc1ccc(C)cc1-n1nnnc1SCc1nc2ccccc2c(=O)[nH]1 | 12.6%
O=S(=O)(c1cccc(-c2nnc3n2CCCCC3)c1)N1CCOCC1 | 7.35%
O=C1NC[C@@H](Cc2ccc(O)cc2)N(CCc2cccc(F)c2)C1=O | -6.82%
C/C(CC(C)C)=N\Oc1nc(C)cc(C)n1 | -11.9%
O=c1c2ccccc2c(-c2ccc(Br)cc2)nn1Cc1ccccc1 | 36.9%
COc1ccc(OC)c(Nc2nc3ccccc3n3cnnc23)c1 | 24.5%
C=CCn1c(SCc2c(C)noc2C)nc2sc3c(c2c1=O)CCC(C)C3 (centres undefined) | 25.9%
O=C(O)c1cccnc1Sc1ncnc2sc3c(c12)CCC3 | -7.08%
Fc1ccccc1/C=N/n1c(-c2cccnc2)n[nH]c1=S | 6.74%
CCOC(=O)C1C(c2ccc(OC)c(OC)c2)c2c([nH][nH]c2=O)CC1(C)O (centres undefined) | 3.71%
Cn1ccc(NC(=O)Nc2ccc(Cl)cc2)n1 | -23.2%
Cc1nnc2n1N=C(c1ccc3c(c1)NC(=O)CO3)CS2 | 8.13%
c1ccc(-n2ncc3c(N4CCCC4)ncnc32)cc1 | -22.2%
Cc1ccc(NS(=O)(=O)c2ccc(N/N=C/c3ccccc3OCC(=O)O)c([N+](=O)[O-])c2)c(C)c1 | -8.85%
CC(OC(=O)c1ccc(NS(=O)(=O)c2ccc3[nH]c(=O)[nH]c3c2)cc1)C(=O)Nc1cccc(Cl)c1Cl (centres undefined) | -9.73%
Cc1cc(C(=O)CCl)c(C)n1CC1COc2ccccc2O1 (centres undefined) | 106% (active)
Cc1ccccc1Cn1c2ccccc2c2cnn(CC(=O)NCc3ccco3)c(=O)c21 | 90.4% (active)
COC(=O)c1ccc(C2C(Oc3ccccc3C)C(=O)N2CCc2ccc(OC)c(OC)c2)cc1 (centres undefined) | 18.6%
CCOC(=O)Nc1ccc(NC(=O)OCC)cc1 | 26.9%
COc1ccc(CCN2C(=O)CC(N3CCC(C(N)=O)CC3)C2=O)cc1OC (centres undefined) | -9.45%
Cc1ccc(NNC(=O)C2CCC2)cc1C | 6.66%
COC(=O)c1ccccc1N=Nc1c(C)[nH][nH]c1=O | 14.2%
Cc1nc2sc(C(=O)c3ccccc3)c(N)c2c2c1CCCC2 | 0.62%
CC(C)COC(=O)n1c(=O)oc2ccc(S(=O)(=O)N3CCCCC3)cc21 | 11.3%

Compound | inhibition
CCOC(=O)c1nnn2c3ccccc3c(=O)n(C)c12 | 8.91%
Cn1c2ccccc2c2cc(/C=C(\NC(=O)c3ccccc3)C(=O)NCC(=O)O)ccc21 | -15.8%
S=c1[nH]nc(-c2ccco2)n1/N=C/c1ccccc1 | 13.8%
COc1ccc(C(=O)C2CCCN(C(=O)c3cnsn3)C2)c(C)c1 (centres undefined) | 1.06%
CCOC(=O)c1ccc(N2C(=O)CC(N3CCN(C(=O)c4ccccc4)CC3)C2=O)cc1 (centres undefined) | 14.7%
CCOC(=O)c1cnc(COc2ccccc2Cl)[nH]c1=O | -0.7%
OCCNc1nc2ccccc2n1-c1ncnc2sc3c(c12)CCC3 | 74.4% (active)
O=S(=O)(c1ccccc1)c1nc(-c2ccccc2F)oc1NCc1cccnc1 | 4.16%
COc1ccc(CN2C(=O)C(C)S/C2=N/N=C/c2ccco2)cc1 (centres undefined) | 5.76%
Cc1nnc(NC(=O)Nc2ccc(Cl)c(Cl)c2)s1 | 86.9% (active)
Nc1ccccc1Sc1ccc(C(F)(F)F)cc1[N+](=O)[O-] | -6.84%
CCC(C)(C)NC(=O)C(c1ccc(O)cc1)N(C(=O)Cn1nnc2ccccc21)c1ccc(NC(C)=O)cc1 (centres undefined) | 4.95%
CC(=O)OCCOCn1cnn2c(=O)c(Br)c(C)nc12 | 7.79%
C#CCOCCOCCOCCNc1nc(N2CCN(C(=O)[C@H](CCC(=O)O)n3cc(C(N)CO)nn3)CC2)nc(N2CCN(C(=O)[C@H](CCCCN)n3cc(C(N)CC(C)C)nn3)CC2)n1 (some centres undefined) | -22.6%
CCOC(=O)Cc1cc(=O)[nH]c(/N=C(\N)Nc2ccc(OC)cc2)n1 | -6.01%
CCn1c(SCc2ccc(C)cc2)nnc1-c1nn(-c2ccccc2)ccc1=O | 28.9%
CC(C)(C)NC(=O)NCc1ccco1 | 6.03%
c1ccc(CCN2CN=C(Nc3nc4ccccc4o3)NC2)cc1 | 94.3% (active)
CCC(CC)C(=O)N1CC(=O)Nc2ccc(Br)cc2C1c1ccccc1 (centres undefined) | 81.3% (active)
Cc1ccc(C(=O)N(CN2CCCC2=O)c2ccc(F)cc2)cc1 | -13.1%
COC(=O)C1=C(C)N(C)C(C)=C(C(=O)OC)C1c1cccc(Br)c1 | 71.4% (active)
CN(CC(O)COc1ccc(S(=O)(=O)N2CCOCC2)cc1Cl)C1CCCCC1 (centres undefined) | 9.37%
COc1ccc(-n2c(SCC(=O)Nc3sc4c(c3C#N)CCCC4)nnc2-c2ccc(O)cc2)cc1 | 106% (active)
CCc1cc(C(=O)OC)c(NC(=O)CC2Sc3ccc(C(F)(F)F)cc3NC2=O)s1 (centres undefined) | 72.2% (active)
FC(F)(F)c1cccc(NC(=S)Nc2cccc(Cl)c2)c1 | 87.2% (active)

Compound | inhibition
O=C(Cc1c(F)cccc1Cl)Nc1ncc([N+](=O)[O-])s1 | 9.25%
CCCCC(CCC(=O)Nc1ccc(C(=O)OCC)cc1)C(=O)O (centres undefined) | 14.7%
O=[N+]([O-])c1cc(Cl)cc(/C=N/NC(=S)Nc2cc(S(=O)(=O)N3CCOCC3)ccc2Cl)c1O | 24.1%
Cc1nn(-c2ccccc2)c2sc(C(=O)N(Cc3ccco3)C(C)C(=O)NC(C)(C)C)cc12 (centres undefined) | 80.4% (active)
O=C(CCN1C(=O)/C(=C/c2cccs2)SC1=S)NNC(=O)c1cccc(O)c1 | 46.3%
CCCCSc1nnc2c(n1)OC=Nc1ccccc1-2 | -26.6%
O=[N+]([O-])c1ccccc1NCc1ccccc1Cl | 34.1%
O=C(OCC(=O)c1cccs1)C1=COCCO1 | 17.6%
Cc1ccccc1NC(=O)c1ccc(COc2ccc3c(C)cc(=O)oc3c2)cc1 | 73.8% (active)
COC(=O)c1c(C)[nH]c(C(=O)/C=C/c2ccc(Cl)cc2)c1C | 85% (active)
COc1c(O)cc2oc(-c3ccc(O)c(O)c3)cc(=O)c2c1O | -13.9%
CCc1ccccc1N1CN(Cc2ccco2)CNC1=S | -7.09%
COc1ccc(CN2CCOC2=O)cc1OC | -5.21%
Cc1nnc(SC(C(=O)c2ccccc2)c2ccccc2)[nH]c1=O (centres undefined) | -8.07%
CCCC(=O)Nc1nnc(-c2ccccc2)o1 | 0.67%
CCOc1[nH]n(-c2ccc(Cl)cc2)c(=O)c1C=Nc1ccc(O)cc1 | 73.4% (active)
CN(c1ccccc1)S(=O)(=O)c1ccc(Cl)c(C(=O)OCC(=O)NCc2ccco2)c1 | 29.9%
COc1ccc(NS(=O)(=O)c2ccc(Oc3c(C#N)cccc3C#N)cc2)cc1 | 54.8%
O=C(Nc1cc(C(F)(F)F)ccc1Cl)C(=O)N1CCCCC1 | 23.6%
O=C(O)C(NS(=O)(=O)c1cccc2nsnc12)c1ccccc1 (centres undefined) | 16%
COc1ccc(C(C(=O)NC(C)(C)C)N(C(=O)Cn2nnc3ccccc32)c2ccc(C(C)=O)cc2)cc1O (centres undefined) | -13.6%
C/C=C(/C)C(=O)Nc1cccc(C2=NOC3(C2)C[C@@H](C(N)=O)N(C(=O)C2(C)CC2)C3)c1 (some centres undefined) | -8.38%
COc1ccccc1NC(=O)CSc1nc2sc(C)c(C)c2c(=O)n1Cc1ccco1 | -22.1%
COc1ccc(C(=O)NCC(=O)N/N=C/c2ccc([N+](=O)[O-])o2)cc1OC | -82.2%
CC(C)(C)CN1C(=O)C(=O)NC[C@H]1Cc1cccc2ccccc12 | 16.9%

Compound | inhibition
CCC(C)(C)c1ccc(Oc2ccc(NC(=O)COC(=O)C3=COCCO3)cc2)cc1 | 80.4% (active)
O=C(CSc1nc2ccc([N+](=O)[O-])cc2[nH]1)c1ccc(Cl)cc1 | 78.4% (active)
NC(=O)C1(C(N)=O)OC1c1ccc(Cl)cc1Cl (centres undefined) | -9.68%
CCN(CC)c1ccc(/C=N/NC(=O)c2cnccn2)c(O)c1 | 47.2%
CCOc1ccc(C2NC(=S)NC3=C2CCc2ccccc23)cc1 (centres undefined) | -10.8%
CC(NC(=O)c1cc(-c2ccccc2)on1)c1ccccc1 (centres undefined) | 58.1%
Cc1cc(-c2nc(C)c(-c3nnc(SCC(=O)Nc4ccccc4)n3C)s2)no1 | 5.16%
CCC1C(C#N)=C(SC)NC2=C1C(=O)CC(C)(C)C2 (centres undefined) | 73.6% (active)
O=C(c1cc(COc2c(F)cccc2F)on1)N1CCSCC1 | -22.2%
CCOC(=O)c1c(NC(=O)NC(C)(C)C)sc2c1CCN(C)C2 | 16.3%
NC1=NC[C@@H](Cc2ccc(O)cc2)N1CC1CCCCC1 | -9.28%
Cc1ccccc1Nc1c(-c2ccccc2)nc2ncccn12 | 1.44%
COc1ccc(-c2ccc(OC(=O)NC3CCS(=O)(=O)C3)cc2)cc1 (centres undefined) | 20.4%
COC(=O)N(NC(=O)C(O)(C(C)C)C(C)C)c1ccccc1 | 16%
Cn1c(=O)c2[nH]c(NCC3CCCO3)nc2n(-c2ccccc2)c1=O (centres undefined) | 8.41%
CCCc1nc(-c2cc3cc(C)ccc3[nH]c2=O)no1 | 14.6%
CC(C)NC(=O)NNc1c(Cl)cncc1Cl | 5.99%
CC(=O)N/C(=C\c1ccc(F)cc1)C(=O)NC(Cc1ccccc1)C(=O)O (centres undefined) | 2.9%
O=C(C1CC1)N1CCN=C1SCc1ccc(Cl)cc1 | 5.04%
COC(=O)C1=C(C)N(C)C(=S)NC1c1ccccc1 (centres undefined) | -6.17%
COc1ccccc1C(c1nnnn1CC1CCCO1)N1CCN(c2ccccc2)CC1 (centres undefined) | -9.42%
O=C(Nc1ccccc1C(F)(F)F)c1cc(-c2ccc(O)cc2)on1 | 105% (active)
CCOc1ccc2nc(Nc3nc4ccc(NC(C)=O)cc4s3)sc2c1 | 106% (active)
O=C(Nc1ccccc1N1CCCCC1)c1ccc2nccnc2c1 | 79% (active)
